# According to PubChem BioAssay AID1508600 (Functional Genomics Laboratory (NCATS/FGL), 2020):
# Hit rate of the full screen: of about 53,000 sequences, about 3,700 (7%) were called active. Shown is part of a subset that was picked to be rich in actives. Unmarked numbers belong to inactive results.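 Rule for the calls: active = gene knockdowns whose robust z-score for IL-1 alpha signal is at least 2 or at most -2, so actives lie on both sides; inactive = the rest.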
# Experiment: Components of the Cytosolic LPS Sensing Pathway: Gene Identification via Genome-wide siRNA Screen;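 note: robust z of the log signal after scaling to non-targeting control siRNA wells of the plate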
# Conditions: RAW264.7 macrophages, IL-1a HTRF, actives lie on both sides, screened at 100 nM (by protocol), cells primed 5 h with Pam3CSK4 first
# How it was run: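 RAW264.7; siRNA 100 nM final, RNAiMAX, 48h 37 degrees C; Pam3CSK4 5 h; LipidA + TransIT-TKO 24 h; IL-1a HTRF; CellTiter-Glo viability; robust z vs negative-control median.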
row,Sequence,z-score
1,GGUUUUGUUAAAGAAGACGTT against 4833439L19Rik,-2.25 (active)
2,GGACAAGAAGCAUCUUUCATT against Smpdl3a,-1.16
3,GGAAGGACAAUCAGUUCCUTT against Thsd7b,0.999
4,GUCUGUCAUUUGUGGAAAUTT against Olfr1495,-2.17 (active)
5,GGGUAAUUAUUGUUUUCUGTT against Eif4e3,2.19 (active)
6,GCAUCCCUUCCGAGAAACATT against Bag6,0.916
7,AGACCUUGAGAACAUUCUUTT against Nkx2-6,0.925
8,GGCGACAGCUAAGUGUUGGTT against Gprc5a,-0.0528
9,GGACCCAGCUCCUGUACAUTT against Ypel3,2.31 (active)
10,CGGGAAAGAGAUCAUCCCUTT against Nr1i2,-3.3 (active)
11,GGACUGAAGUCCUUGACACTT against Lgi3,-1.46
12,CCCAAAUGAUUGGAUCUGUTT against Cd40lg,0.273
13,GGCAAAUCAAGCAGAAAAUTT against Ncor1,0.739
14,CGGGCAAUGUCAGAUUGUGTT against Vmn1r75,1.41
15,GGCCAUCAGUGUGGAAUGUTT against BC004004,-0.19
16,GGACACCAUCAAUUGAUUATT against Wdr27,-0.127
17,GCCUUGUUUAUAUGCCCAATT against Olfr592,0.0232
18,GGGCAAAGCCUUCAACCCUTT against Insl6,-0.038
19,GGAGGUAAAUGAAAAAUCUTT against Nop56,0.611
20,GGCCAUUAAUUACUACGAGTT against Ttc21a,0.368
21,GGCUGUGAUUGGCAAUCUATT against 6430548M08Rik,-3.04 (active)
22,GGAAGGGCAAGUUAUGAAATT against Fgf14,0.0843

row,Sequence,z-score
1,GGACAAUGCAGUGCUGAAATT against Car2,3.37 (active)
2,CCCUCAAUGGCCUCAAACUTT against Elavl3,-1.29
3,GGCAGCUGGAAAGACAAAATT against Snca,1.19
4,GGUUCAAAUGUUGCAUAGUTT against Klrc2,0.597
5,CAAGUACAAGCAGUUGACCTT against BC061237,-0.0958
6,GGAGGUUUUCAUGGUUAUCTT against Nrgn,0.0293
7,GGCUGUGCAAGAUGUUCUATT against Gpr27,3.29 (active)
8,GCAUGUCGCCUUGAAAUUATT against Cpne4,0.202
9,GGACGCAGACAGGACAAAATT against Parp2,2.16 (active)
10,GCCCAUAAACUGAUGGUGGTT against Tbc1d24,-0.45
11,GGUCUGAUAACUCUGGAGGTT against Snf8,-0.0859
12,GCCCUUUCAUCAAUAAUGUTT against Slc12a7,-0.113
13,UGCGGUUGAAUUCUCCCAUTT against Fbll1,-0.525
14,CCAAUAACAGGAUUGAGAATT against Tnfrsf8,-0.528
15,GGCCGACCUUUCUAUCAAUTT against Rasip1,-0.0174
16,GGACAGACAAAUACAAGAGTT against Tmco1,0.428
17,GGAAGUGAGAAGAUGGAUATT against Fam163b,0.93
18,GGAAAAGGGUCGUGCCUGUTT against Gm9991,-0.07
19,CCGAAUCUGUCGUCAAGGUTT against Trem3,0.552
20,GCCACCCACCUAAAAUCAATT against Rcsd1,-0.216
21,CGAGGGAUAAGAGUCUACGTT against Ubxn11,1.45
22,CCAUGAUCGCUAGUGAAGCTT against Mrpl24,-0.743

row,Sequence,z-score
1,GGAGCGAUUCACAAAUUACTT against Tapt1,3.05 (active)
2,CCUUAGUAACAGCACUAGCTT against Lrfn2,-0.228
3,GGAUAUUGUCUUUGUAGAATT against Kap,-0.565
4,GGAGUACAUUGUGAAUGUUTT against Tnr,-1.44
5,GGCAGGAGAUGGUAACUGCTT against Phc2,1.08
6,GGUCUAAGUCUGAAUGGCCTT against Agrp,0.539
7,CCAGUAAGUUGCAUUCGAATT against Defb8,0.675
8,CGUUUUGUACAGAUAUACUTT against Fam3b,-0.571
9,GCUCAUCUCCUUGAAUUCATT against Agbl5,0.31
10,GGAACCAGAGGACAAAGACTT against Ccdc96,-2.43 (active)
11,CCGCUGAAAAUGGAAGUUATT against Mrgprb4,-2.21 (active)
12,CGCACAAGUGCUUGAGUUATT against Ccdc151,1.03
13,GGUUAAAAAUGCCAUUAGATT against Olfr1233,0.133
14,GGACCUCACAAUGAGUAUGTT against Thtpa,1.23
15,GGUGGAUUUUGAAACUAUUTT against Pcdhb17,1.11
16,AAACUAGGGUCGAUUUCACTT against Hmgn3,0.704
17,CCUGUAAGAACCUUGCCUATT against Sytl3,0.733
18,GGGAAGCUUUACUUUUUAATT against Mapk4,2.05 (active)
19,CCUAUUAAUAUGGAAAGUGTT against Arcn1,0.675
20,GGAAAACUACCUCUUUUGATT against Cbll1,1.4
21,GCUAAGUCGGAUGAUAGAATT against Ttc16,-0.742
22,GCCAAACACUCGACUCUAATT against Gm11733,-0.823

row,Sequence,z-score
1,GCUGUUCAUAUAUCUUGCUTT against Olfr1386,1.17
2,CCGAAGUUCACCCUAAAGGTT against Lmna,-0.485
3,GGAACAAAGACAUUGCUUUTT against Sf3a3,-2.77 (active)
4,CCAUAUAUUAUGGACCUUATT against Hepacam2,-0.576
5,GCAUUUGAAUCGACUACAGTT against Vti1b,0.691
6,GCCAGAAUCUGUUGUGAACTT against Gfpt1,0.0747
7,GGAUGUCUCCAUGAAGGAATT against Ccnb2,-1.12
8,CCACCUUAACUGUUGCUUUTT against Mmp2,0.691
9,GGAGAUCCCGUCACUAUCUTT against Lrrc61,-0.439
10,GGUUGACUAUACUGAAAAGTT against Prrc2a,-0.606
11,GGUUUCCAUAUUUGGAUCCTT against Dhx40,0.0331
12,GCUGAAAUAUGUGAGAGCATT against Sdcbp,0.016
13,GGGAUUCUUUUUGUGGAAATT against Trim62,0.636
14,GGAAAAACUGGUCUAUCAATT against Polr3f,1.47
15,GCGUAAGCAGCAAGAUGGATT against Ash2l,1.21
16,UUCUACUGGGCUUAACCAGTT against Olfr1032,1.86
17,GGACCGUCUGUCCUUUGUCTT against Nectin2,0.618
18,CGAAAUGAAAACUUCCUGGTT against Mab21l1,0.989
19,CGCGUAGAUAAGAAGUAUUTT against Anks1,0.181
20,GGCCUCGAACAGUUUAUUATT against Snx12,0.471
21,GCAGUCGAAGCACUAAAAATT against Dnaaf2,0.412
22,CCAUCAGGACUCGUGAAUGTT against Fign,-2.09 (active)

row,Sequence,z-score
1,CAGCAUGAUGAUGGAGACCTT against Sox1,0.708
2,GAUAUAAAGCCUUCAACACTT against Olfr912,-1.48
3,GGCUUGUACUACCAUGACATT against Rasgef1b,-2.76 (active)
4,GGGUAACAGAUGAAGGGUCTT against Synpo2l,2.48 (active)
5,GGCAAAGCACCUUUAUCUGTT against G430095P16Rik,-0.664
6,GGACAGUUCAGAACAAAUUTT against Ccbe1,-0.168
7,GCAAGAUGGUAUCAGCAGATT against Sde2,-2.1 (active)
8,CCCUCCAGAAAAACAGUUUTT against Znrd2,0.284
9,GGCACUUCUUAAUCCCACATT against Nfe2,-2.41 (active)
10,CCAUAUGAUAAGCAUAAGCTT against Zfp449,0.149
11,GGAAGUAGGCAGCAUCAUCTT against Pcbp1,1.13
12,CCUAUGUAACACAAACAUUTT against Orc5,0.721
13,GGUACCCAGCGAUCAUGCATT against Olfr1370,-0.109
14,GGAAAAUGUCCCACUUUUATT against Olfr70,-0.926
15,GGAGAAGAAAGCAAAAACCTT against Ing1,-2.11 (active)
16,GCACAGGUGAGCUCUUUGATT against Nudt10,-1.12
17,GGCUUUGUCUACACUUUCATT against Olfr1308,-1.02
18,GGAUACCUAGUUCUUAGUUTT against Mageb18,0.151
19,CCCUCUGUGGUUAAAGACUTT against Tctex1d2,-2.88 (active)
20,GGGCGACUUUAGCUUUUAUTT against Pced1b,2.51 (active)
